Data published in PubChem BioAssay (NCATS).
Inconclusive results are not listed. Calls of active or inactive are those of the source. Calls follow the shape of the dose curve; as a rule, active = well fitted inhibition curve with a large enough effect; inconclusive = small, poorly fitted or top-dose-only effect; inactive = flat fitted curve, though single readings scatter.

What was measured:
Test in all cases: Cytotoxic Profiling of Annotated Libraries Using Quantitative High-Throughput Screening (AID 1296008); also: nearly all actives have a fitted effect of over 60% in size
Details in all cases: Five cell lines viability, CellTiter-Glo ATP luminescence, 48-72 h; max response: stronger effect = lower value
[1] = tested on: CRL-7250
Method in brief: (§1)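 Cells exposed to compounds for 48 or 72 hr at 37 degrees Celsius. Viability read as ATP-coupled luminescence with CellTiter-Glo after 10 min at room temperature.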

[2] = tested on: HEK293
Method in brief: as §1

[3] = tested on: HaCat
Method in brief: as §1

[4] = tested on: KB-3-1
Method in brief: as §1

[5] = tested on: NIH3T3
Method in brief: as §1
% is scaled to controls: 0 for no effect and ±100 for the full control effect; potency is read from the fitted curve at half-maximal effect.

CCc1ccc(Cc2ccc3c(c2)[C@]2(OC3)O[C@H](CO)[C@@H](O)[C@H](O)[C@H]2O)cc1
inactive: outcome [1] | max response [2] -3.78% | max response [3] 3.62% | max response [4] -4.58% | max response [5] 1.11%

C=C[C@]1(C)C=C2CCC3C(C)(CCC[C@@]3(C)C(=O)O)C2CC1 (stereo not given in full)
inactive: outcome [1] | max response [2] 0.507% | max response [3] -0.617% | max response [4] 8.11% | max response [5] -2.38%

C[C@@H]1C(=O)O[C@H]2C[C@]34[C@H]5C[C@@H](C(C)(C)C)[C@]36[C@@H](OC(=O)[C@H]6O)O[C@]4(C(=O)O5)[C@]21O
inactive: max response [1] -0.0261% | max response [2] -44.8% | max response [3] 3.22% | max response [4] -3.28% | max response [5] 3.92%

COc1ccc(C(=O)n2c(C)c(Cc3cccc(O[C@@H](C)C(=O)O)c3)c3cc(OC(F)(F)F)ccc32)cc1
inactive: max response [1] -19.1% | max response [2] -1.86% | max response [3] -6.22% | max response [4] 0.537% | max response [5] 2.93%

COc1cc(/C=C/C(=O)OC[C@H]2O[C@@](CO)(O[C@H]3O[C@H](CO)[C@@H](O)[C@H](O)[C@H]3O)[C@@H](OC(=O)/C=C/c3ccc(O)c(OC)c3)[C@@H]2O)ccc1O
inactive: max response [1] -25.3% | max response [2] 4.27% | max response [3] -7.21% | max response [4] -7.62% | max response [5] 0.754%

C/C=C(\C)C(=O)O[C@H]1[C@@H](O[C@]2(COC(=O)CC(C)C)O[C@H](COC(=O)C(C)CC)[C@@H](OC(C)=O)[C@@H]2O)O[C@H](COC(C)=O)[C@@H](O)[C@@H]1O (stereo not given in full)
inactive: max response [1] 0.451% | max response [2] 2.82% | max response [3] 1.55% | max response [4] 6.8% | max response [5] -0.857%

O=C(CN1C(=O)C2(CCCC2)NCC1c1cc(F)cc(F)c1)Nc1ccc2c(c1)CC1(C2)C(=O)Nc2ncccc21 (stereo not given)
inactive: outcome [1] | max response [2] -6.98% | max response [3] 1.71% | outcome [4] | max response [5] -0.622%

C[C@H]1CC[C@@H]2N(C1)C[C@@H]1[C@H]([C@@H](O)[C@H](O)[C@]3(O)[C@H]1C[C@@]14OC5(O)[C@@H](C[C@@H](O)[C@@H]31)[C@]4(C)CC[C@@H]5O)[C@]2(C)O
inactive: outcome [1] | max response [2] -8.96% | max response [3] -17.6% | outcome [4] | max response [5] 0.156%

C=C(C)C1CCC2(C(=O)O)CCC3(C(=O)O)C(CCC4C5(C)CCC(O)C(C)(C(=O)O)C5CCC43C)C12 (stereo not given)
inactive: outcome [1] | max response [2] 3.45% | max response [3] 3.2% | max response [4] -7.04% | max response [5] 1.18%

CC1=CC(=O)C2C(C)(C)CCC[C@]2(C)[C@H]1CO (stereo not given in full)
inactive: max response [1] -14.4% | max response [2] 1.55% | max response [3] -11.3% | max response [4] 2.57% | max response [5] 2%

OC[C@H]1O[C@@H](O[C@H]2[C@H](OCc3ccccc3)O[C@H](CO[C@@H]3OC[C@@H](O)[C@H](O)[C@H]3O)[C@@H](O)[C@@H]2O)[C@H](O)[C@@H](O)[C@@H]1O
inactive: max response [1] -6.77% | max response [2] 0.36% | max response [3] -3.65% | max response [4] 4.93% | max response [5] -3.84%

CC(O)CCC1C(CO[C@@H]2O[C@H](CO)[C@@H](O)[C@H](O)[C@H]2O)CC(O)CC1(C)C (stereo not given in full)
inactive: outcome [1] | max response [2] 1.92% | max response [3] -5.9% | max response [4] 8.38% | max response [5] -8.75%

CC1(C)CC[C@]2(C(=O)O[C@@H]3O[C@H](CO)[C@@H](O)[C@H](O)[C@H]3O)CC[C@]3(C)C(=CCC4[C@@]5(C)C[C@@H](O)[C@H](O)C(C)(C)C5[C@H](O)C[C@]43C)[C@@H]2[C@@H]1O (stereo not given in full)
inactive: outcome [1] | max response [2] 1.53% | max response [3] 0.337% | outcome [4] | max response [5] -3.1%

CC(=O)/C=C/[C@H]1[C@](C)(O)[C@@H](O)[C@H](OC(C)=O)C2C(C)(C)CCC[C@@]21C (stereo not given in full)
inactive: max response [1] 4.5% | max response [2] -3.84% | max response [3] -21.7% | outcome [4] | max response [5] -10.6%

C[C@]12C=C[C@@]3(CCC4[C@](C)(CO)CCC[C@@]4(C)C3CC1)C2 (stereo not given in full)
inactive: max response [1] -1.08% | max response [2] -17.4% | max response [3] -20.7% | max response [4] 4.11% | max response [5] -6.89%

OC[C@H]1O[C@@H](O[C@H]2[C@H](OCCc3ccccc3)O[C@H](CO)[C@@H](O)[C@@H]2O)[C@H](O)[C@@H](O)[C@@H]1O
inactive: outcome [1] | max response [2] -0.444% | max response [3] -12% | max response [4] 5.74% | max response [5] -1.68%

O=C(NCC(O)CO)c1ccncc1Nc1ccc(I)cc1F (stereo not given)
active: Potency [1] 6.51 µM | Potency [3] 18.4 µM | Potency [5] 7.31 µM
inactive: max response [2] -15.9% | outcome [4]

C=C1CCC2C(C)(C(=O)O)CCCC2(C)C1CCC(C)CC(=O)O (stereo not given)
inactive: max response [1] 1.5% | max response [2] -0.0508% | max response [3] 3.35% | max response [4] -0.708% | max response [5] -9.77%

CON(C)C(=O)[C@H](O)[C@H](Cc1ccccc1)NC(=O)c1cc2cc(Cl)ccc2[nH]1
inactive: outcome [1] | max response [2] -8.5% | max response [3] -24.4% | max response [4] 5.78% | max response [5] -9.74%

C[C@@H](O)[C@H](NC(=O)c1ccc(C#Cc2ccc(CN3CCOCC3)cc2)cc1)C(=O)NO
inactive: max response [1] -14.3% | max response [2] -16.7% | max response [3] -21.7% | outcome [4] | max response [5] 3.18%

CC(C)C(N)C(=O)OCCOCn1cnc2c(=O)[nH]c(N)nc21 (stereo not given)
inactive: max response [1] 2.37% | max response [2] 1.16% | max response [3] -13.5% | max response [4] -4.91% | max response [5] 1.39%

COc1ccc(CCO[C@@H]2O[C@H](CO[C@@H]3OC[C@H](O)[C@H](O)[C@H]3O)[C@@H](O)[C@H](O)[C@H]2O)cc1
inactive: max response [1] -3.54% | max response [2] -0.354% | max response [3] -19% | max response [4] 4% | max response [5] -5.95%

C=C1[C@H](OC(C)=O)[C@H]2[C@@H](OC(C)=O)[C@](C)(OC(C)=O)C[C@]2(OC(C)=O)C(=O)[C@H](C)/C=C/C(C)(C)C(=O)[C@H](OC(=O)C(C)C)[C@H]1OC(C)=O
inactive: max response [1] 0.468% | max response [2] 1.22% | max response [3] -2.43% | outcome [4] | max response [5] 2.17%

C/C1=C\CCC(C)CCO[C@@H]2O[C@H](CO[C@@H]3OC[C@H](O)[C@H](O)[C@H]3OC1=O)[C@@H](O)[C@H](O)[C@H]2O (stereo not given in full)
inactive: max response [1] -2.22% | max response [2] 2.77% | max response [3] -12.1% | outcome [4] | max response [5] -2.67%

COC(=O)c1ccnc(-c2cc(C(=O)NCCc3ccccc3)ccn2)c1
inactive: max response [1] -12.7% | max response [2] -3.61% | max response [3] 1.24% | max response [4] 1.93% | max response [5] 1.58%

CCN1CCN(Cc2ccc(NC(=O)c3ccc(C)c(NC(=O)c4cncc(-c5cccs5)c4)c3)cc2C(F)(F)F)CC1
active: Potency [1] 0.461 µM | Potency [2] 1.3 µM | Potency [3] 0.92 µM | Potency [4] 14.6 µM | Potency [5] 1.16 µM

CC(=O)O[C@@H]1c2c3c(cc(O)c2C(=O)O[C@@H]1C)O[C@@]1(C)[C@@H](O)C[C@H]2C(C)(C)C(=O)C=C[C@]2(C)[C@@H]1C3
inactive: max response [1] -27.6% | max response [2] -27.5% | max response [3] 3.68% | outcome [4] | max response [5] -3.36%

O=C(NCc1cccc(O)c1)c1cc2cc(F)ccc2[nH]1
inactive: max response [1] 3.57% | max response [2] -13.7% | max response [3] -7.37% | max response [4] -5.86% | max response [5] -0.959%

O=C(/C=C/c1ccc(O)cc1)OC1[C@H](O)CC(O)(C(=O)O)C[C@H]1O (stereo not given in full)
inactive: max response [1] -9.1% | max response [2] -1.83% | max response [3] 1.01% | max response [4] 2.34% | max response [5] -9.08%

C=C1C(OC(=O)/C(C)=C\C)[C@@]23CCC4[C@@](C)(CCC[C@@]4(C)C(=O)O)C2CC[C@H]1C3OC(C)=O (stereo not given in full)
inactive: max response [1] -2.82% | max response [2] -4.19% | max response [3] 4.6% | max response [4] 5.82% | max response [5] 1.34%

CC1CC(=O)C2=C(CCC3(O)C(O)c4c(O)cccc4C(=O)C23O)C1 (stereo not given)
inactive: max response [1] -7.17% | max response [2] -13.5% | max response [3] -7.44% | max response [4] 6.8% | max response [5] 1.72%

CC(NC(=O)CCc1nc2ccccc2c(=O)[nH]1)c1ccccc1 (stereo not given)
inactive: max response [1] -18.4% | max response [2] -0.47% | max response [3] -2.07% | max response [4] -4.27% | max response [5] 2.87%

CC12CCC3c4ccc(OC5OC(C(=O)O)C(O)C(O)C5O)cc4CCC3C1CCC2O (stereo not given)
inactive: outcome [1] | max response [2] 3.31% | max response [3] 0.389% | outcome [4] | max response [5] 3.14%

CC1CCC2(C(=O)O)CCC3(C)C(=CCC4C5(C)CCC(O)C(C)(CO)C5CCC43C)C2C1(C)O (stereo not given)
inactive: max response [1] 0.977% | max response [2] -24.2% | max response [3] 1.16% | max response [4] -0.678% | max response [5] 1.81%

CC1(C)CCC2(C(=O)OC3OCC(O)C(O)C3O)CCC3(C)C(=CCC4C5(C)CC(O)C(OC6OC(COC7OCC(O)C(O)C7O)C(O)C(O)C6O)C(C)(C)C5CCC43C)C2C1 (stereo not given)
inactive: max response [1] 1.81% | max response [2] -7.77% | max response [3] 2.92% | outcome [4] | max response [5] -1.51%

COc1ccc(-c2nc(-c3ccc(-c4cccc(Cl)c4)o3)[nH]c2-c2ccc(OC)cc2)cc1
inactive: outcome [1] | max response [3] -26.5% | max response [4] -16.3% | max response [5] -19.3%
active: Potency [2] 20.6 µM
